Experimental data as given in PubChem BioAssay.
This is one part of the list. Results filed as inconclusive are left out. Calls of active or inactive are those of the source.

Assays:
[1] = molecular target: Solute carrier family 12 member 5 (Homo sapiens) (UniProt Q9H2X9); assay: KCC2 modulators in sodium-free buffer, confirmation, cell-based, HEK293 KCC2, thallium flux, secondary assay (AID 1713); settings: FluoZin2 fluorescence, at 10 µM, stronger effect = higher value
[2] = PubChem AID 1714; settings: HEK293-KCC2 + bumetanide/ouabain, thallium flux FluoZin2; at 10 µM; stronger effect = higher value;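 further: raw slope of fluorescence over initial fluorescence between 10 and 20 s after thallium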
[3] = molecular target: Solute carrier family 12 member 5 (Homo sapiens) (UniProt Q9H2X9); assay: KCC2 modulators without ouabain present, confirmation, cell-based, HEK293 KCC2, thallium flux, FluoZin2, secondary assay 2 (AID 1715;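 active means thallium flux slope more than 3 SD above or below the plate's solvent-only control mean, mostly below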;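 further: raw slope with 0.1% DMSO as baseline and bumetanide as block control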); settings: HEK293-KCC2, thallium flux FluoZin2 fluorescence; at 10 µM; actives lie on both sides; F/F0 rise rate, 10–20 s post-thallium
[4] = thallium flux modulation in parental HEK cells, confirmation, counter-screen for KCC2 modulator project, cell-based, counterscreen 1 (AID 1716;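 active means thallium flux rate significantly above the same plate's solvent-only control wells, beyond their mean plus 3 SD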); settings: HEK293 parental cells, thallium flux FluoZin2, ouabain; at 10 µM; baseline-ratio fluorescence slope, 10–20 s after thallium
[5] = molecular target: Solute carrier family 12 member 5 (Homo sapiens) (UniProt Q9H2X9); assay: KCC2 inhibitors and activators, ouabain retest, confirmation, HEK-KCC2 cells (AID 1717;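 active means thallium flux slope beyond 3 SD from same-plate DMSO control mean in most replicates, usually higher, sometimes lower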;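 further: slope of initial-normalized fluorescence between seconds 10 and 20 after thallium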); settings: HEK293-KCC2, thallium flux FluoZin2 fluorescence, at 10 µM, bidirectional: low = inhibitor, high = activator
[6] = native HEK Tl+ uptake effects, second counter-screen – HEK cells, counterscreen 2, counter-screen for KCC2 modulator project, confirmation (AID 1718;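 active means thallium flux slope above the same plate's solvent-control mean plus 3 SD in both duplicate wells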;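 further: run without ouabain in cells lacking the KCC2 cotransporter; slope of fluorescence scaled to its starting value between 10 and 20 s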); settings: HEK293 parental, thallium flux FluoZin-2 fluorescence slope; at 10 µM
[7] = inhibitors of TNFa-induced NFkB p65 translocation, primary screen, imaging, HUVEC, MLSMR starter and 10KST1 sets (AID 438;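 active means inhibition above 20% together with a positive visual image hit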;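 further: compound added about 3h40 before a 20 min TNFalpha stimulation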;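 on inhibition: signal is the nuclear over cytoplasmic p65 intensity ratio per well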); settings: HUVEC TNFa-induced p65 nuclear translocation; cell count: measured here: nuclei count (cytotoxicity indicator), at 2.08 µM; inhibition: at 2 µM, stronger effect = higher value, 0% TNFa-plus-vehicle, 100% no-TNFa wells
[8] = inhibitors of mutant huntingtin aggregation, primary screen, imaging, exon1htt(103Q)mCFP cells, high-content imaging (AID 483;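 active means visual image review flags a hit and inhibition of aggregation exceeds 20%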;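 further: compound exposure lasted 3 days before fixation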;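 on nuclei count: percent of the per-plate median nuclei count of sample wells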); settings: exon1htt(103Q)mCFP cell line, aggregate imaging, at 2 µM; inhibition of aggregation: stronger effect = higher value; nuclei count: measured here: cell count, toxicity
[9] = inhibitors of E-selectin induction by TNFa, primary screen, imaging, HUVEC, immunofluorescence, MLSMR starter and 10KST1 sets (AID 487;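 active means visually confirmed hit in the image check and inhibition above 20%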;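 on inhibition: signal is fraction of cell area covered by stained E-selectin grains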;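 on nuclei count: 100% = median nuclei count of all wells on the same plate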); settings: HUVEC TNFalpha-induced E-selectin immunofluorescence imaging, at 2 µM; inhibition: stronger effect = higher value; nuclei count: measured here: cell number, toxicity
[10] = DUSP6 inhibitors restoring Erk phosphorylation by chemical complementation, primary imaging in DUSP6-transfected HeLa (AID 609;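 active means compounds giving at least 50% inhibition in the cell-based MKP-3 phosphatase rescue imaging test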;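 on inhibition: phospho-Erk level distribution per well compared with pooled transfected vehicle control wells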); settings: HeLa MKP-3 transfected, phospho-Erk imaging KS statistic, at 10 µM, cells stimulated with TPA for 15 min
[11] = molecular target: Dual specificity protein phosphatase 6 (Homo sapiens) (UniProt Q16828); assay: as above; settings: HeLa MKP-3 transfected, phospho-Erk imaging KS statistic; at 10 µM; stronger effect = higher value; cells stimulated with TPA for 15 min
Chain of Dual specificity protein phosphatase 6 (Homo sapiens) (Q16828 whole entry, looked up): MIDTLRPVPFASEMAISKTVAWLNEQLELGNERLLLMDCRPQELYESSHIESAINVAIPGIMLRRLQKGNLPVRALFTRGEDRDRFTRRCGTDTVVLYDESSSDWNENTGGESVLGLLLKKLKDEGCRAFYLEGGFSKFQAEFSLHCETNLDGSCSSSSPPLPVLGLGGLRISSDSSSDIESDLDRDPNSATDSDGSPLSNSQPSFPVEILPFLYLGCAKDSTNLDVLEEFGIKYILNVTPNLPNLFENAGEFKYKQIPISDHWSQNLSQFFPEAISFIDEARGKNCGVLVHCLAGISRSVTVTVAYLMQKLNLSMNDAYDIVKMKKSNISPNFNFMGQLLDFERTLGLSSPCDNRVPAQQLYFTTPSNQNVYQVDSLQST

[12] = molecular target: Voltage-gated potassium channel subunit beta-2 (Rattus norvegicus) (UniProt P62483); assay: KvBeta enzyme negative modulators, primary screen, biochemical, NADPH fluorescence (AID 622;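 active means fluorescence slope higher than the sample average by over 3 SD, cut at about -0.22 in these data, passing the limit was not always enough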;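 further: slope of raw intensity against log time taken from 70 to 1610 s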); settings: recombinant KvBeta, 4-cyanobenzaldehyde reduction, at 10 µM, stronger effect = higher value
Chain of Voltage-gated potassium channel subunit beta-2 (Rattus norvegicus) (P62483 whole entry, looked up): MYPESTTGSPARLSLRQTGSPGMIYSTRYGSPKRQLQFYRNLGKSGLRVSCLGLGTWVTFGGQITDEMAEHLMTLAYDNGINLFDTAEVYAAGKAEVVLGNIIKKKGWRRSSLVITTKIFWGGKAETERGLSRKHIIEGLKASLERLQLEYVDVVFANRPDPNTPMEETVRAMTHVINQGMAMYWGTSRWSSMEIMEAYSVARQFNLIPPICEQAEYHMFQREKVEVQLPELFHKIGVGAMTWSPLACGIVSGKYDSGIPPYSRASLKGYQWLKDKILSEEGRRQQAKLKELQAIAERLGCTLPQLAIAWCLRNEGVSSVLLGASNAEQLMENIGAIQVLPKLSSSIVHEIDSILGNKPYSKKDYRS

[13] = molecular target: Voltage-gated potassium channel subunit beta-2 (Rattus norvegicus) (UniProt P62483); assay: KvBeta positive modulators, primary screen, biochemical, NADPH fluorescence (AID 623;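 active means NADPH fluorescence slope more negative than the mean of all samples by about 3 SD, 99.7% confidence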;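 further: fluorescence intensity change per second fitted from 20 to 320 s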); settings: Recombinant KvBeta, NADPH fluorescence decrease slope, 10 min; at 10 µM; stronger effect = lower value
[14] = molecular target: Muscarinic acetylcholine receptor M4 (Homo sapiens) (UniProt P08173); assay: compounds altering M4/GIRK thallium flux, either direction, primary screen, M4 allosteric agonist project, cell-based, HEK293 M4/GIRK, BTC-AM (AID 625;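 active means fluorescence slope after compound addition differing from the mean of all tested samples at 99.7% confidence, mostly higher but some lower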;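 further: thallium influx through GIRK channels coupled to M4 in HEK293 cells with BTC-AM dye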); settings: at 10 µM, actives lie on both sides
Chain of Muscarinic acetylcholine receptor M4 (Homo sapiens) (P08173 whole entry, looked up): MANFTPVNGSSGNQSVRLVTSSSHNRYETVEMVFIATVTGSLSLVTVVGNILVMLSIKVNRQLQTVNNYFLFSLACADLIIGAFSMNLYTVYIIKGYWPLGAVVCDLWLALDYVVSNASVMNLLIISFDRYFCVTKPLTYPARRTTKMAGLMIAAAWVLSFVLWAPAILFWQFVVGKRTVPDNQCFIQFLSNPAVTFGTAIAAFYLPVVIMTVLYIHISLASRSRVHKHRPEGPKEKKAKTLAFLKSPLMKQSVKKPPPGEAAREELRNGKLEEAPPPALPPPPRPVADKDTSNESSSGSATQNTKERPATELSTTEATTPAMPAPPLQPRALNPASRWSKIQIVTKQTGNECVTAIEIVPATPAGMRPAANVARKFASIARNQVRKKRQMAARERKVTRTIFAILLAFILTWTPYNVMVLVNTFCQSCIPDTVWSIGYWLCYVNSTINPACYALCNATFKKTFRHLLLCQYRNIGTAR

[15] = inhibitors of larval lipid processing in zebrafish, primary screen, whole organism, PED6 fluorescence, gall bladder and intestine (AID 686;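 active means a full or partial loss of lipid-probe fluorescence in the fish gall bladder, intestine or both, judged by eye; inactive means no fluorescence loss, or compound toxic to the fish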;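 further: larvae 5 to 7 days old with five fish per well; signal comes from phospholipase A2 cleavage of quenched PED6 carried via bile; overnight exposure to compound and PED6 before scoring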); settings: Zebrafish larvae PED6 lipid processing, fluorescence scoring; screened at 20 µM (by protocol)
[16] = inhibitors of Chlamydomonas gravitaxis, primary screen, whole organism, Chlamydomonas reinhardtii, WT vs cilia-less mutant, absorbance, 96-well (AID 463189;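 active means inhibition at or above 50% relative to wild type and mutant plate controls; inactive means inhibition below 50%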;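 further: 0% = wild type cc124 cells in DMSO and 100% = ciliumless bld1 mutant cells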); settings: OD600 absorbance, 2 days, at 10 µM, stronger effect = higher value
[17] = inhibitors of Sendai virus-induced IRF3 signaling, primary screen, TLR/RLR signaling modifier project, cell-based, Sendai virus stimulus, luciferase, 10K MLSCN set (AID 602276;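 active means inhibition at or above 50% at 10 µM; inactive means inhibition below 50%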;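 further: firefly luciferase from ISG56 promoter only with Renilla not read in this screen; 0% = Sendai virus plus DMSO and 100% = medium plus DMSO without virus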); settings: HEK293 RL24 IRF3 luciferase reporter, at 10 µM, stronger effect = higher value
[18] = inhibitors of poly I:C-induced TLR3 signaling, primary screen, cell-based, poly I:C stimulus, luciferase, 10K MLSCN set (AID 602277;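 active means inhibition of the reporter signal at or above 50%; inactive means inhibition below 50%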); settings: HEK293-TLR3 RL24 IRF3 luciferase reporter, at 10 µM, stronger effect = higher value

Chain of Solute carrier family 12 member 5 (Homo sapiens) (Q9H2X9 whole entry, looked up): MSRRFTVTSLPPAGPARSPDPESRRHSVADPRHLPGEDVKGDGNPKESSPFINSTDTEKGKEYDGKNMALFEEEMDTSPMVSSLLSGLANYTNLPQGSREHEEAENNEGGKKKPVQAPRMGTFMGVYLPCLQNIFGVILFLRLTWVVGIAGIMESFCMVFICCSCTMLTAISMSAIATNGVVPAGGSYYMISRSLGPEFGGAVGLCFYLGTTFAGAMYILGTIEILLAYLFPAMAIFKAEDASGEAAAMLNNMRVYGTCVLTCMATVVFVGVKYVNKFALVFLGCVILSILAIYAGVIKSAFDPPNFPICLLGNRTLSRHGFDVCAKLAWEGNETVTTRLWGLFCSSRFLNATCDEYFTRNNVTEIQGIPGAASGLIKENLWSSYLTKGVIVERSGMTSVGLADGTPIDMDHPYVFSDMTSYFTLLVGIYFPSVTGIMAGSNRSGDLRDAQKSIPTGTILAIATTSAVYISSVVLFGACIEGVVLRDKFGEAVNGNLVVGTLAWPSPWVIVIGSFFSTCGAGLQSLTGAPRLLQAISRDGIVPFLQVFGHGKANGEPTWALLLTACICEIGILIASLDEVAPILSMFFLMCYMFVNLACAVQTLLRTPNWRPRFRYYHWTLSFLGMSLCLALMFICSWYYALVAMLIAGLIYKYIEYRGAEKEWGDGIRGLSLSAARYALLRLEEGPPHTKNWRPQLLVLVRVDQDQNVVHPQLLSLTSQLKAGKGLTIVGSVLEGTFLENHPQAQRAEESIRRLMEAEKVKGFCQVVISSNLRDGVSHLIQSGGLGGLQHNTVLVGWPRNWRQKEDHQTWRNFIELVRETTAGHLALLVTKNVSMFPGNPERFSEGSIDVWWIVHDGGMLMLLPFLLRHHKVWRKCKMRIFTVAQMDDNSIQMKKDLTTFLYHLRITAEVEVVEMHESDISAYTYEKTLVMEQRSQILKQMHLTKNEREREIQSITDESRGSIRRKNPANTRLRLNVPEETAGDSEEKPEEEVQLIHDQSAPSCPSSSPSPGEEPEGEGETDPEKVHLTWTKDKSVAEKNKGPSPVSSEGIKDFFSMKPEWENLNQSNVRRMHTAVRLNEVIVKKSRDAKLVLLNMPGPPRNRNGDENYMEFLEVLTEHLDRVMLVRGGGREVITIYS

NS(=O)(=O)c1ccc(NC(=S)NC(=O)c2cccnc2)cc1
inactive: normalised thallium flux (F/F0 slope) [1] 0.00722 | normalized thallium flux [3] 0.0316 | thallium flux rate (normalised fluorescence) [4] 0.00846 | raw Tl+ flux slope (below DMSO = inhibition, above = activation) [5] 0.019 | thallium flux slope [6] 0.0122
active: normalized thallium flux [2] 0.00594

O=C(CN(c1cccc(Cl)c1)S(=O)(=O)c1ccccc1)NN=C1CCCC1
inactive: normalised thallium flux (F/F0 slope) [1] 0.0069 | normalized thallium flux [2] 0.00505 | normalized thallium flux [3] 0.0271 | thallium flux rate (normalised fluorescence) [4] 0.00791 | raw Tl+ flux slope (below DMSO = inhibition, above = activation) [5] 0.0178 | thallium flux slope [6] 0.00991

CC(C)n1cnc2c(Nc3cccc(Cl)c3)nc(N(CCO)CCCO)nc21
inactive: normalised thallium flux (F/F0 slope) [1] 0.00575 | normalized thallium flux [2] 0.00472 | thallium flux rate (normalised fluorescence) [4] 0.0075 | thallium flux slope [6] 0.0113
active: normalized thallium flux [3] 0.0232

CCn1c(=S)[nH]c2sc3c(c2c1=O)CCCCC3
active: normalised thallium flux (F/F0 slope) [1] 0.0279 | normalized thallium flux [2] 0.092 | normalized thallium flux [3] 0.0959 | thallium flux rate (normalised fluorescence) [4] 0.0964 | raw Tl+ flux slope (below DMSO = inhibition, above = activation) [5] 0.0856 | thallium flux slope [6] 0.1

CSc1ncnc2sc(C)c(C)c12
active: normalized thallium flux [2] 0.0121 | thallium flux rate (normalised fluorescence) [4] 0.0146 | thallium flux slope [6] 0.0129
inactive: normalised thallium flux (F/F0 slope) [1] 0.00741 | normalized thallium flux [3] 0.0306

O=C(NNC(=S)NC(=O)c1cn(-c2ccccc2)nc1-c1ccccc1)c1ccncc1
active: normalized thallium flux [2] 0.0138 | thallium flux rate (normalised fluorescence) [4] 0.0141 | thallium flux slope [6] 0.0155
inactive: normalised thallium flux (F/F0 slope) [1] 0.00764 | normalized thallium flux [3] 0.0344

CC(=O)NC(=S)NNC(=O)c1ccc(Br)cc1
inactive: normalised thallium flux (F/F0 slope) [1] 0.00779 | normalized thallium flux [3] 0.0358
active: normalized thallium flux [2] 0.0133 | thallium flux rate (normalised fluorescence) [4] 0.0158 | thallium flux slope [6] 0.0176

Cc1ccc(OCC(=O)NNC(=S)NCc2ccccc2)cc1
inactive: normalised thallium flux (F/F0 slope) [1] 0.00584 | normalized thallium flux [3] 0.0307 | raw Tl+ flux slope (below DMSO = inhibition, above = activation) [5] 0.0206
active: normalized thallium flux [2] 0.0196 | thallium flux rate (normalised fluorescence) [4] 0.0156 | thallium flux slope [6] 0.0162

COCCNc1nc(-n2nc(C)cc2C)nc2sc3c(c12)CCCC3
active: thallium flux rate (normalised fluorescence) [4] 0.00524 | raw Tl+ flux slope (below DMSO = inhibition, above = activation) [5] 0.0165
inactive: normalised thallium flux (F/F0 slope) [1] 0.00873 | normalized thallium flux [2] 0.00523 | normalized thallium flux [3] 0.0328 | thallium flux slope [6] 0.00908

CCNCc1cc2cc(C)ccc2[nH]c1=O
-1.38: z-score ([10]; measured here: nuclear pErk red intensity z-score, stronger effect = higher value)
132%: nuclei count [9]
0.581: z-score ([10]; measured here: cell density z-score)
inactive: inhibition [7] -5.2% | inhibition of aggregation [8] 1.8% | inhibition [9] -107% | inhibition [11] 2.71% | fluorescence slope [12] -0.515 | NADPH fluorescence slope [13] -4.8e-05 | fluorescence slope [14] 0.00569 | outcome [15] | normalised thallium flux (F/F0 slope) [1] 0.00875 | normalized thallium flux [2] 0.00485 | normalized thallium flux [3] 0.034 | thallium flux rate (normalised fluorescence) [4] 0.00817 | raw Tl+ flux slope (below DMSO = inhibition, above = activation) [5] 0.0185 | thallium flux slope [6] 0.0111 | inhibition [16] 9.6% | inhibition [17] 3.24% | inhibition [18] 16.9%
596: cell count [7]
118%: nuclei count [8]
-1.49: z-score ([10]; measured here: nuclear c-Myc green intensity z-score)

Cc1cccc(NC(=S)NC(=O)c2ccc(Br)o2)c1
active: normalised thallium flux (F/F0 slope) [1] 0.0193 | normalized thallium flux [2] 0.142 | normalized thallium flux [3] 0.0972 | thallium flux rate (normalised fluorescence) [4] 0.129 | raw Tl+ flux slope (below DMSO = inhibition, above = activation) [5] 0.124 | thallium flux slope [6] 0.0866

Cc1cs/c(=N\N=C\c2ccc(O)cc2)n1Cc1ccco1
active: normalized thallium flux [3] 0.0253
inactive: normalised thallium flux (F/F0 slope) [1] 0.00586 | normalized thallium flux [2] 0.00375 | thallium flux rate (normalised fluorescence) [4] 0.00654 | raw Tl+ flux slope (below DMSO = inhibition, above = activation) [5] 0.0162 | thallium flux slope [6] 0.0101

CCCn1c(=S)[nH]c2ccc(C(F)(F)F)cc21
inactive: normalised thallium flux (F/F0 slope) [1] 0.00727
active: normalized thallium flux [2] 0.0987 | normalized thallium flux [3] 0.0617 | thallium flux rate (normalised fluorescence) [4] 0.0842 | raw Tl+ flux slope (below DMSO = inhibition, above = activation) [5] 0.0775 | thallium flux slope [6] 0.0576

CN(C)CCn1c(=S)[nH]c2ccc(Cl)cc2c1=O
active: normalized thallium flux [2] 0.0089 | thallium flux rate (normalised fluorescence) [4] 0.0128 | thallium flux slope [6] 0.0165
inactive: normalised thallium flux (F/F0 slope) [1] 0.00617 | normalized thallium flux [3] 0.0337

Cc1onc(-c2ccccc2)c1C(=O)NNC(=S)NC(=O)c1ccc(F)cc1
inactive: normalised thallium flux (F/F0 slope) [1] 0.00605 | normalized thallium flux [3] 0.0354
active: normalized thallium flux [2] 0.0254 | thallium flux rate (normalised fluorescence) [4] 0.018 | raw Tl+ flux slope (below DMSO = inhibition, above = activation) [5] 0.0299 | thallium flux slope [6] 0.0217

c1ccc2c(C[n+]3csc4ccccc43)cccc2c1
inactive: normalised thallium flux (F/F0 slope) [1] 0.0079
active: normalized thallium flux [2] 0.0261 | normalized thallium flux [3] 0.0399 | thallium flux rate (normalised fluorescence) [4] 0.0169 | raw Tl+ flux slope (below DMSO = inhibition, above = activation) [5] 0.0315 | thallium flux slope [6] 0.0219

Oc1c(C=Nc2cccc3nsnc23)ccc2ccccc12
inactive: normalised thallium flux (F/F0 slope) [1] 0.00934 | normalized thallium flux [2] 0.00749 | normalized thallium flux [3] 0.0296 | thallium flux rate (normalised fluorescence) [4] 0.00781 | raw Tl+ flux slope (below DMSO = inhibition, above = activation) [5] 0.0438 | thallium flux slope [6] 0.0106

COc1cccc(-c2nnc(NC(=O)c3ccc(S(=O)(=O)N(CC(C)C)CC(C)C)cc3)o2)c1
inactive: normalised thallium flux (F/F0 slope) [1] 0.0109 | normalized thallium flux [3] 0.0331
active: normalized thallium flux [2] 0.0246 | thallium flux rate (normalised fluorescence) [4] 0.0752 | raw Tl+ flux slope (below DMSO = inhibition, above = activation) [5] 0.0359 | thallium flux slope [6] 0.0148
